Shown are actives, neighbours in structure and some others; about 1.7% of the full set was active somewhere.
ZTA counter: ZTA (EBV) inhibition in EBNA-1 counter-screen | ZTA-DNA binding, fluorescence polarization | inhibition, % at 11 µM | 320,000 tested, 0.15% active; in the data active = inhibition above about 33%
EBNA-1 inh: blocks EBNA-1 binding to DNA | EBNA-1 DNA binding, fluorescence polarization | inhibition, % at 14.8 µM | 300,000 tested, 0.34% active; in the data active = inhibition above about 28%
GSTO1 inh: blocks human GSTO1 in RBBP9 counter-screen | inhibition, % at 5.96 µM | recombinant GSTO1, activity-based probe fluorescence polarization | 300,000 tested, 1.1% active | AID 1974;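 active = inhibition above the campaign mean inhibition plus 3 SD, cut at about 35% in these data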
Target sequence (P78417 whole entry, looked up): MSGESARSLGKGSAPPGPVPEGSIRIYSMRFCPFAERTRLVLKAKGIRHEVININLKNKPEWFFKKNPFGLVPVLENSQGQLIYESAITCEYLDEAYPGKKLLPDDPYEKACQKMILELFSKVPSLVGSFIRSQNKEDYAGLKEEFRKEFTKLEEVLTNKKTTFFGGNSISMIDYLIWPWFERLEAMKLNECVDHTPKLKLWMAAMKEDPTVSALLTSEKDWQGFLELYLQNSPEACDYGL
LYPLA2 inh: blocks human lysophospholipase 2, a PME1 counter-screen | O95372 | recombinant LYPLA2, FP-Rh probe fluorescence polarization | inhibition, % at 5.9 µM | 320,000 tested, 0.38% active;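 active = inhibition above the screen-wide mean plus 3 SD, limit set per campaign, cut at about 26% in these data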
PAD4 FP inh: inhibitors of human PAD4. Q9UM07. recombinant PAD4, RCA probe fluorescence polarization. inhibition, % at 6.36 µM. 330,000 tested, 0.41% active. AID 485272;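 active = percent inhibition above a cutoff equal to the mean of all tested compounds plus 3 SD, cut at about 15% in these data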
LYPLA1 inh: LYPLA1 (human) inhibition in PME1 counter-screen; O75608; recombinant LYPLA1, FP-Rh probe fluorescence polarization; inhibition, % at 5.9 µM; 320,000 tested, 0.16% active; AID 2174;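 active = inhibition above the mean of all tested compounds plus 3 SD, set per campaign, cut at about 14% in these data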;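 also: inhibitors block serine hydrolase probe labeling of LYPLA1 so polarization falls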
Target sequence (O75608 whole entry, looked up): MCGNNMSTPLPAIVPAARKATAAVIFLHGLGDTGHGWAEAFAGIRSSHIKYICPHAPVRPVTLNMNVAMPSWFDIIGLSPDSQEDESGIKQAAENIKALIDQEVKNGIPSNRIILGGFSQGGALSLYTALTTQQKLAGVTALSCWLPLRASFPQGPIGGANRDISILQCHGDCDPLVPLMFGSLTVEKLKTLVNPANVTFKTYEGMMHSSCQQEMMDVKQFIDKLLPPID
EBNA-1 inh conf: EBNA-1 (EBV) inhibition, confirmation. inhibition, % at 14.8 µM. shares compounds with EBNA-1 inh. 830 tested, 35% active. Recombinant EBNA-1 DBD, Cy5-DNA fluorescence polarization. AID 2292;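 active = mean inhibition across replicates above a set limit taken from the earlier primary screen, cut at about 28% in these data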
ZTA DNA inh trip: blocks Epstein-Barr virus ZTA in triplicate, EBNA-1 counter-screen | shares compounds with EBNA-1 inh | Zta-ZRE DNA binding, Cy5 fluorescence polarization | inhibition, % at 11.1 µM | 830 tested, under 10 active | AID 2328;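 active = mean inhibition over triplicates above a set limit taken from the primary EBNA-1 screen, cut at about 37% in these data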;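 also: purified full length Zta protein with Cy5 labeled ZRE DNA probe; inhibitors lower polarization by freeing the labeled DNA probe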
Of the large screens only hits and unclear results are named; the others gave an inactive call (follow-up assays come after a bar, where shown).

COc1ccc(NC(=O)CSc2nc3nc(C)cc(C)c3c(=O)[nH]2)cc1	EBNA-1 inh 60.6 | EBNA-1 inh conf inactive | ZTA DNA inh trip inactive
CCNC(=S)N/N=C/c1c(C)nn(-c2cccc(Cl)c2)c1Cl	EBNA-1 inh 57.2 | EBNA-1 inh conf 48.3 | ZTA DNA inh trip inactive
N#Cc1nc(-c2ccc(Cl)cc2)oc1NCc1ccco1	none
Cc1ccc(/C=C2\SC(=O)N(CCNC(=O)C3CSC4(C)CCC(=O)N34)C2=O)cc1 (stereo not drawn)	none
Cc1ccc(C)c(OCCCCN2CCNCC2)c1C	none
CCOc1ccc(N=CC2=C(O)CC(C)(C)CC2=O)cc1	none
Cc1cccc(N2CCN(S(=O)(=O)c3ccc4c(c3)n(C)c(=O)c(=O)n4C)CC2C)c1 (stereo not drawn)	EBNA-1 inh 35 | EBNA-1 inh conf inactive | ZTA DNA inh trip inactive
C=CCn1c(SCC(=O)Nc2ccc(F)cc2F)nnc1-c1cnccn1	none
CC(=O)Nc1ccc(S(=O)(=O)NCc2cc(=O)n(C)c(=O)n2C)cc1	none
Cn1c(NC(=O)c2cccc(Cn3cc(Cl)cn3)c2)nc2ccccc21	EBNA-1 inh 41.2 | EBNA-1 inh conf 33.6 | ZTA DNA inh trip inactive
Cc1cccc(NC(=O)c2ccc(N3C(=O)C4C5C=CC(C6CC56)C4C3=O)cc2)c1 (stereo not drawn)	EBNA-1 inh 56.6 | EBNA-1 inh conf 41.2 | ZTA DNA inh trip inactive
N#Cc1nc(-c2ccc(Cl)cc2)oc1NCc1cccc2c1OCO2	EBNA-1 inh 27.8 | EBNA-1 inh conf 30.0 | ZTA DNA inh trip inactive
CCC(C)(C)NC(=O)c1ccc2c(c1)N(CC(=O)NC1CCCC1)C(=O)C(C)(C)O2	none
COc1ccc(N2CCN(S(=O)(=O)c3cc4c(cc3C)NC(=O)CO4)CC2)cc1	EBNA-1 inh 33 | EBNA-1 inh conf inactive | ZTA DNA inh trip inactive
CSCCC(NC(=O)COc1ccccc1)C(=O)NC1CCC(C)CC1 (stereo not drawn)	none
CNCc1ccccc1Sc1cccc(O)c1	none
COC(=O)c1cn(NC(=O)/C=C/c2cc(OC)ccc2OC)c(=O)c2ccccc12	EBNA-1 inh 42 | EBNA-1 inh conf inactive | ZTA DNA inh trip inactive
O=C(CSc1nc2ccccc2c(=O)n1-c1ccccc1)c1cccc([N+](=O)[O-])c1	EBNA-1 inh 32 | EBNA-1 inh conf inactive | ZTA DNA inh trip inactive
COc1cc2c(cc1NC(=O)CSc1nnc(Cc3cccs3)n1Cc1ccco1)oc1ccccc12	none
COc1cc(CC(=O)Nc2sc3c(c2C(N)=O)CCCC3)cc(OC)c1OC	EBNA-1 inh 48.6 | EBNA-1 inh conf inactive | ZTA DNA inh trip inactive
COc1ccc(C2=NCCn3nc4ccccc4c32)cc1	none
CCc1noc(C)c1C(=O)Nc1cc(S(=O)(=O)N2CCOCC2)ccc1OCC(F)(F)F	EBNA-1 inh 79.0 | EBNA-1 inh conf inactive | ZTA DNA inh trip inactive
N#Cc1c2c(c(Nc3ccc(O)cc3)n3c1nc1ccccc13)CCC2	EBNA-1 inh 39.2 | EBNA-1 inh conf inactive | ZTA DNA inh trip inactive
CC(Sc1ccc([N+](=O)[O-])cn1)C(=O)Nc1nccs1 (stereo not drawn)	none
Cc1cccc(C)c1OCc1nnc(SCC(=O)Nc2ccc(N3CCOCC3)cc2)o1	none
COC(=O)Cc1c(C)c2ccc(OCC(=O)N3CCCC(C)C3)c(C)c2oc1=O (stereo not drawn)	EBNA-1 inh 48 | EBNA-1 inh conf inactive | ZTA DNA inh trip inactive
CC(=O)c1c(C)oc2ccc(N(C(C)=O)S(=O)(=O)c3ccc(Cl)c([N+](=O)[O-])c3)cc12	none
CCc1cc(C(=O)N(CC(C)C)c2c(N)n(Cc3ccccc3)c(=O)[nH]c2=O)sc1C	EBNA-1 inh 33.1 | EBNA-1 inh conf inactive | ZTA DNA inh trip inactive
CCn1c(NC(=O)c2cccc(Cn3cc(Cl)cn3)c2)nc2ccccc21	none
O=C(Nc1cccc(-c2cnc3ccccc3n2)c1)c1cccc(NC(=O)c2ccco2)c1	none
CC(C)Cn1c(N)c(C(=O)CSc2ccc3c(c2)OCCO3)c(=O)n(C)c1=O	EBNA-1 inh 53.8 | EBNA-1 inh conf 47.4 | ZTA DNA inh trip inactive
COc1ccc(Nc2nc(N(C)c3ccccc3)nc(N)c2[N+](=O)[O-])cc1	EBNA-1 inh 34.1 | EBNA-1 inh conf 40.3 | ZTA DNA inh trip inactive
Cc1c2ccccc2cc[n+]1CCCS(=O)(=O)[O-]	none
Cc1ccc2nc(SCC(=O)NC3CCS(=O)(=O)C3)[nH]c2c1 (stereo not drawn)	none (no result: ZTA counter, EBNA-1 inh, GSTO1 inh, LYPLA2 inh, LYPLA1 inh)
Cc1ccc(-c2noc(CSc3nnc(-c4ccncc4)n3-c3ccc(C)cc3)n2)cc1	none
O=C(Nc1ccc(N2CCN(c3ccc(C(F)(F)F)cn3)CC2)nc1)c1cccs1	EBNA-1 inh 39 | EBNA-1 inh conf inactive | ZTA DNA inh trip inactive
CN=C1SC(CC(=O)Nc2c(C)cccc2C)C(=O)N1/N=C/c1cccs1 (stereo not drawn)	EBNA-1 inh 35.6 | EBNA-1 inh conf inactive | ZTA DNA inh trip inactive
COC(=O)c1cc(Nc2cc(C)c3ccc(O)cc3n2)cc(C(=O)OC)c1	EBNA-1 inh 39 | EBNA-1 inh conf 48 | ZTA DNA inh trip inactive
Cc1ccc2nc(-c3ccc(NC(=O)CN4C(=O)NC(C)(c5ccc(OC(F)F)cc5)C4=O)cc3)sc2c1 (stereo not drawn)	EBNA-1 inh 40 | EBNA-1 inh conf inactive | ZTA DNA inh trip inactive
COc1ccc(C(C(=O)NCC2CCCO2)N(Cc2cccs2)C(=O)c2snc(C(N)=O)c2N)cc1 (stereo not drawn)	none
Fc1cccc(F)c1-n1c(CN2CCCCC2)csc1=S	none
Cc1cccc(NC(=O)CN(C)C(=O)C2CCCC2)c1C	none (no result: EBNA-1 inh, GSTO1 inh)
O=S(=O)(c1ccccc1)N1CCN(C(=S)Nc2ccccc2Cl)CC1	none
COc1ccccc1/C=C1\SC(=S)N(NS(=O)(=O)c2ccc(C)cc2)C1=O	EBNA-1 inh 30.7 | EBNA-1 inh conf inactive | ZTA DNA inh trip inactive
Cc1ccc(F)cc1NC(=O)CSc1n[nH]c(N)n1	none (no result: ZTA counter, EBNA-1 inh, GSTO1 inh, LYPLA2 inh, LYPLA1 inh)
CCC(Cc1ccccc1)NS(=O)(=O)c1ccc2c(c1)NC(=O)CO2 (stereo not drawn)	none
CCN1CCN(c2nc3ccccc3nc2C(C#N)S(=O)(=O)c2ccc(C)cc2)CC1 (stereo not drawn)	none
Cc1c(C(c2cccc(Br)c2)c2c(C)n(C)n(-c3ccccc3)c2=O)c(=O)n(-c2ccccc2)n1C	none
N#C/C(=C\c1cn(Cc2ccccc2C#N)c2ccccc12)C(=O)NCc1cccs1	EBNA-1 inh 31 | EBNA-1 inh conf inactive | ZTA DNA inh trip inactive
O=C(N/C(=C\c1ccc(Br)cc1)c1nc2ccccc2[nH]1)c1ccco1	EBNA-1 inh 49.0 | EBNA-1 inh conf 33.2 | ZTA DNA inh trip inactive
Cc1nc(Cl)c(C(=O)NCc2ccccc2)c(C)c1Cl	none
